Here are results for seven molecules from PubChem BioAssay (NCI).

The panel holds about 79,000 compounds, 15% with a hit somewhere; the sample as a whole holds those more often. A number with no mark means an inactive call. The source made the active and inactive calls. Rule as the data show it: active = growth inhibition above about 70%; inactive = the rest.

The nature of assay [1]: NCI Yeast Anticancer Drug Screen. Data for the rad50 strain (AID 155).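 Also: 0% = growth of vehicle-only cultures of the same strain.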 The note with it: S. cerevisiae rad50 strain growth inhibition, hits give high values. In short, it runs like this:
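Yeast carrying a defined DNA repair defect were exposed to test compounds, and growth was compared with vehicle-treated controls to give percent inhibition.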

Assay [2] can be described thus: NCI Yeast Anticancer Drug Screen. Data for the mec2-1 strain (AID 157). The note with it: S. cerevisiae mec2-1 strain, hits give high values. The method in brief:
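Each compound was tested on mec2-1 yeast, a strain altered in DNA damage repair or cell cycle control. Growth inhibition is reported relative to vehicle.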

Assay [3] can be described thus: NCI Yeast Anticancer Drug Screen. Data for the sgs1 mgt1 strain (AID 161).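 Also: 0% = growth of cultures given vehicle only.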 The note with it: S. cerevisiae sgs1 mgt1 strain, hits give high values. The method in brief: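 Inhibition of yeast growth, normalised to vehicle-treated controls, is reported for a strain bearing genetic alterations in DNA damage repair.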
Assay [4] in a line: NCI Yeast Anticancer Drug Screen. Data for the cln2 rad14 strain (AID 165).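 Also: 0% = growth equal to vehicle treated cultures.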 The note with it: S. cerevisiae cln2 rad14 strain, hits give high values. The method in brief:
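Test compounds were added to cln2 rad14 yeast cultures; inhibition of growth was then determined by comparison with vehicle treatment.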

A short description of assay [5]: NCI Yeast Anticancer Drug Screen. Data for the bub3 strain (AID 167). The note with it: S. cerevisiae bub3 mutant strain, hits give high values. The method in brief: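 Compounds were applied to a genetically altered yeast strain carrying a cell-cycle control defect. Growth inhibition was scored against vehicle-treated controls.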
A short description of assay [6]: NCI Yeast Anticancer Drug Screen. Data for the mlh1 rad18 strain (AID 175). The note with it: S. cerevisiae mlh1 rad18 strain growth inhibition, hits give high values. In short, it runs like this:
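Inhibition values reflect reduced growth of mutant yeast versus vehicle-treated controls following compound exposure; the mutations affect DNA damage repair.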

Where [7] appears, read: at 5.0 µM (retest, dose inferred, filed as 0.5).
Setting [8] is: at 50.0 µM (retest, dose inferred, filed as 5.0).

With `NCCCCC(N)C(=O)Nc1ccc2ccccc2c1` (stereo unspecified), the growth inhibition in assay [1] (setting [7]) was -1%; in assay [1] (setting [8]), 91% (active); in assay [1] (at 50.0 µM), 99% (active); in assay [2] (setting [7]), -41%; in assay [2] (setting [8]), 37%; in assay [2] (at 50.0 µM), 99% (active). For the same molecule, the growth inhibition in assay [3] (setting [7]) is 0%; in assay [3] (setting [8]) it was 75% (active); in assay [3] (at 50.0 µM), 99.2% (active); in assay [4] (setting [7]), 1%; in assay [4] (setting [8]), 24%; in assay [4] (at 50.0 µM) it was 82.8% (active). Further, the growth inhibition in assay [5] (setting [7]) is -9%; in assay [5] (setting [8]), 71% (active); in assay [5] (at 50.0 µM) it was 99.3% (active); in assay [6] (setting [7]), 0%; in assay [6] (setting [8]) it was 83% (active); in assay [6] (at 50.0 µM) it was 99% (active).
As for `Oc1ccc(/C=N/NC(=S)NC2CC3CC2C2C=CCC32)c(O)c1` (stereo unspecified), the growth inhibition in assay [1] (setting [7]) is 46%; in assay [1] (setting [8]), 96% (active); in assay [1] (at 50.0 µM), 87.8% (active); in assay [2] (setting [7]) it was 33%; in assay [2] (setting [8]), 97% (active); in assay [2] (at 50.0 µM) it was 90.8% (active). Also, the growth inhibition was 49% in assay [3] (setting [7]); 98% (active) in assay [3] (setting [8]); 92.5% (active) in assay [3] (at 50.0 µM); 26% in assay [4] (setting [7]); 98% (active) in assay [4] (setting [8]); 89.3% (active) in assay [4] (at 50.0 µM). The growth inhibition was 28% in assay [5] (setting [7]); 52% in assay [5] (setting [8]); 90.3% (active) in assay [5] (at 50.0 µM); 65% in assay [6] (setting [7]); 96% (active) in assay [6] (setting [8]); 90% (active) in assay [6] (at 50.0 µM).
Consider `O=C(NNc1nc(-c2ccccc2)cs1)C(F)(F)F`, for which the growth inhibition in assay [1] (setting [7]) is 83% (active); in assay [1] (setting [8]) it was 97% (active); in assay [1] (at 50.0 µM), 86.8% (active); in assay [2] (setting [7]) it was 74% (active); in assay [2] (setting [8]), 98% (active); in assay [2] (at 50.0 µM), 89.7% (active). Besides, the growth inhibition in assay [3] (setting [7]) is 91% (active); in assay [3] (setting [8]) it was 99% (active); in assay [3] (at 50.0 µM), 87.5% (active); in assay [4] (setting [7]), 50%; in assay [4] (setting [8]), 91% (active); in assay [4] (at 50.0 µM) it was 87% (active). Besides, the growth inhibition in assay [5] (setting [7]) is 97% (active); in assay [5] (setting [8]), 99% (active); in assay [5] (at 50.0 µM), 85.7% (active); in assay [6] (setting [7]) it was 93% (active); in assay [6] (setting [8]), 94% (active); in assay [6] (at 50.0 µM) it was 91.2% (active).
With `CCn1c2ccccc2c2ccc(N=Nc3ccc(N(C)C)cc3)cc21`, the growth inhibition in assay [1] (setting [7]) is 34%; in assay [1] (setting [8]), 92% (active); in assay [1] (at 50.0 µM), 77% (active); in assay [2] (setting [7]), 19%; in assay [2] (setting [8]) it was 94% (active); in assay [2] (at 50.0 µM), 78.5% (active). The growth inhibition in assay [3] (setting [7]) was 6%; in assay [3] (setting [8]), 92% (active); in assay [3] (at 50.0 µM), 79.5% (active); in assay [4] (setting [7]) it was 15%; in assay [4] (setting [8]), 84% (active); in assay [4] (at 50.0 µM) it was 85.7% (active). Moreover, the growth inhibition in assay [5] (setting [7]) is 10%; in assay [5] (setting [8]) it was 92% (active); in assay [5] (at 50.0 µM), 82.3% (active); in assay [6] (setting [7]), 18%; in assay [6] (setting [8]) it was 93% (active); in assay [6] (at 50.0 µM), 83.4% (active).
Consider `COc1ccc(C(=O)CCc2c[nH]c3ccccc23)c(O)c1`, for which the growth inhibition in assay [1] (setting [7]) is 2%; in assay [1] (setting [8]), 43%; in assay [1] (at 50.0 µM) it was -1.85%; in assay [2] (setting [7]) it was -9%; in assay [2] (setting [8]) it was 22%; in assay [2] (at 50.0 µM), 13.8%. Also, the growth inhibition is 11% in assay [3] (setting [7]); 46% in assay [3] (setting [8]); 36% in assay [3] (at 50.0 µM); 22% in assay [4] (setting [7]); 72% (active) in assay [4] (setting [8]); 14.2% in assay [4] (at 50.0 µM). The growth inhibition in assay [5] (setting [7]) was 12%; in assay [5] (setting [8]) it was 79% (active); in assay [5] (at 50.0 µM), 23.5%; in assay [6] (setting [7]), -9%; in assay [6] (setting [8]), 79% (active); in assay [6] (at 50.0 µM), -13.3%.
Consider `O=C(CBr)Oc1ccc(-c2cccc(Br)c2)cc1`, for which the growth inhibition was 1% in assay [1] (setting [7]); 99% (active) in assay [1] (setting [8]); 99.7% (active) in assay [1] (at 50.0 µM); 6% in assay [2] (setting [7]); 99% (active) in assay [2] (setting [8]); 99.5% (active) in assay [2] (at 50.0 µM). Also, the growth inhibition in assay [3] (setting [7]) was 15%; in assay [3] (setting [8]) it was 100% (active); in assay [3] (at 50.0 µM), 99.6% (active); in assay [4] (setting [7]) it was -14%; in assay [4] (setting [8]) it was 99% (active); in assay [4] (at 50.0 µM) it was 98.6% (active). Also, the growth inhibition was -6% in assay [5] (setting [7]); 99% (active) in assay [5] (setting [8]); 99.6% (active) in assay [5] (at 50.0 µM); 4% in assay [6] (setting [7]); 99% (active) in assay [6] (setting [8]); 99.2% (active) in assay [6] (at 50.0 µM).
With `O=[N+]([O-])c1ccc2nc(CCl)[nH]c2c1`, the growth inhibition in assay [1] (setting [7]) is 46%; in assay [1] (setting [8]) it was 80% (active); in assay [1] (at 50.0 µM) it was 73.2% (active); in assay [2] (setting [7]), 37%; in assay [2] (setting [8]), 74% (active); in assay [2] (at 50.0 µM), 65.5%. In addition, the growth inhibition is 42% in assay [3] (setting [7]); 83% (active) in assay [3] (setting [8]); 75% (active) in assay [3] (at 50.0 µM); 35% in assay [4] (setting [7]); 56% in assay [4] (setting [8]); 61% in assay [4] (at 50.0 µM). In addition, the growth inhibition was 43% in assay [5] (setting [7]); 84% (active) in assay [5] (setting [8]); 74% (active) in assay [5] (at 50.0 µM); 49% in assay [6] (setting [7]); 87% (active) in assay [6] (setting [8]); 73.3% (active) in assay [6] (at 50.0 µM).
